High-throughput results as filed in PubChem.
DT40 TDP1 no CPT = qHTS for Inhibitors of human tyrosyl-DNA phosphodiesterase 1 (TDP1): qHTS in cells in absence of CPT; hit rate 15% among 420,000; DT40 Tdp1-/- hTDP1 cells, no CPT, ATP luminescence, 48 h; Potency, µM (series often up to 46.2 µM), usual class: inhibitors; also: nearly all actives have a fitted effect of over 55% in size
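Growth kinetics read by CellTiter-Glo luminescence after ≥48 hr at 37 °C. Cells: DT40 Tdp1-/- stably carrying human TDP1, 400 per well, compound exposure in the absence of CPT (DMSO vehicle).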
HepG2 tox = kills HepG2 cells in TGF-b inhibitor counter-screen; hit rate 0.76% among 410,000; AID 588856; Potency, µM (titrated, usually from 46.1 µM), usual class: cytotoxic; HepG2 CAGA-GFP viability, ATP luminescence, 18 h
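CellTiter-Glo luminescence gave cytotoxicity after 18 hours at 37 degrees C. The cells were HepG2 CAGA-GFP in 1% FBS DMEM, stimulated with 500 pg/mL TGF-beta after compound addition. %Activity was normalised to no-cell wells (complete cell-killing) and DMSO (no toxicity), and curves were fitted and classified.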
TGFb SMAD3 inh = TGF-b pathway inhibition | AID 588855 | hit rate 1.2% among 410,000 | HepG2 CAGA-GFP TGF-b/SMAD3 reporter, GFP fluorescence, 18 h; TGF-beta stimulated, 500 pg/mL final | Potency, µM (highest dose often 46.1 µM), most hits filed as inhibitors; also: nearly all actives have a fitted effect of over 65% in size
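Smad-responsive CAGA-GFP expression was quantified in HEPG2 cells exposed to compounds and 500 pg/mL final TGF-beta for 18 h at 37 degrees C; unstimulated wells defined full inhibition.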
IL-1B inflam inh = inflammasome signaling inhibition, IL-1 beta readout. THP-1 LPS/ATP IL-1B secretion, AlphaLISA, 16 h; stronger effect = lower value. activity change, % at 57.5 µM. hit rate 4.7% among 360,000. AID 743279; in the data active = activity change below about -50%; inconclusive = mostly about -30% to -49%
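THP-1 cells pretreated 1 hr with compounds (up to 57.5 uM final), then stimulated with LPS (250 ng/mL final) plus ATP (1.25 mM final); secreted IL-1B measured by AlphaLISA after 16 hr, decreased signal indicating inhibition.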
TDP1 inh = inhibitors of human tyrosyl-DNA phosphodiesterase TDP1. recombinant TDP1, AlphaScreen DNA substrate cleavage. Potency, µM (highest dose often 130 µM), actives largely listed as inhibitors. hit rate 0.28% among 350,000. AID 485290; also: nearly all actives have a fitted effect of over 40% in size
Target sequence (Q9NUW8 whole entry, looked up): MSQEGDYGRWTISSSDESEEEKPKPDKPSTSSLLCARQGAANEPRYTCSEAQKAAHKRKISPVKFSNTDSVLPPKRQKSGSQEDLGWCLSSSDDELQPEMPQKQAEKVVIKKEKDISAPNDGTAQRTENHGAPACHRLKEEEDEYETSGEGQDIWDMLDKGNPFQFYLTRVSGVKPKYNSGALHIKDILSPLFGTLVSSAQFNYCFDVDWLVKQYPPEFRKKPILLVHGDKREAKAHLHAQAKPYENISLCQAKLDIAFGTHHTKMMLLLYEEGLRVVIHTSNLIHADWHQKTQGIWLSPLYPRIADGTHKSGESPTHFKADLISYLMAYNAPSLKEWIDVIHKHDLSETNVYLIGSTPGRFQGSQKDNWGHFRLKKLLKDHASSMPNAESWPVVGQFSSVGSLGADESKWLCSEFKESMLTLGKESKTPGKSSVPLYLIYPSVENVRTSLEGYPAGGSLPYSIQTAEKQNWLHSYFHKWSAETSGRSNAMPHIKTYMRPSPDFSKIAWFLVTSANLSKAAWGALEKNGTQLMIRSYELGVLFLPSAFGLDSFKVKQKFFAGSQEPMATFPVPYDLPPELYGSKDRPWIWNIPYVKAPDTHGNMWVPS
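Recombinant human Tdp1 (E. coli-expressed, 1 nM final) preincubated with compounds 15 min at room temperature, then 5'-biotin/3'-phosphotyrosine-FITC DNA substrate (15 nM final) added for 5 min. AlphaScreen beads (10 ug/ml final) added 10 min; cleavage lowers signal.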
TDP1 cell CPT = DT40-hTDP1 cell growth loss with CPT; chicken DT40 Tdp1-/-;hTDP1 cells + 20 nM CPT, ATP luminescence, 48 h; Potency, µM (highest dose often 46.2 µM), hits mostly inhibitors; hit rate 12% among 420,000; also: nearly all actives have a fitted effect of over 55% in size
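Cell growth measured by CellTiter-Glo luminescence after a minimum 48 h, 37 C compound exposure with 20 nM CPT in Tdp1-knockout DT40 cells stably expressing hTDP1, seeded 400/well; qHTS titration format.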
Of the large screens only hits and unclear results are named; the others gave an inactive call. Sampled rows, rich in hits. Any-hit rate of the full collection: about 19%. Unless noted, calls follow the shape of the dose curve; as a rule, active = well fitted curve in the direction sought with a large enough effect; inconclusive = small, poorly fitted or top-dose-only effect, or another doubt; inactive = no such curve, though single readings can be large; an effect the other way counts as inactive or inconclusive.

CCCn1c(NC(=O)c2ccccc2)nc2ccccc21	DT40 TDP1 no CPT inconclusive, TGFb SMAD3 inh inconclusive, TDP1 cell CPT inconclusive
COCCN(Cc1cc2cc(C)ccc2nc1Cl)C(=O)Nc1ccccc1C	DT40 TDP1 no CPT 16µM, IL-1B inflam inh -70, TDP1 cell CPT 16µM
Cc1c(Cl)cccc1NC(=O)C(CCS(C)(=O)=O)N1Cc2ccccc2C1=O (configuration not stated)	TDP1 cell CPT inconclusive (no result: IL-1B inflam inh)
Cc1ccc(-n2cc(CNCC3CC(=O)N(C4CC4)C3)c(-c3cccc(C)c3)n2)cc1 (configuration not stated)	DT40 TDP1 no CPT 14.6µM, TGFb SMAD3 inh inconclusive, IL-1B inflam inh -63.9, TDP1 cell CPT 11.6µM (no result: TDP1 inh)
CC(=O)c1ccc(N2CCN(C(=O)c3ccc4ccccc4n3)CC2)cc1	none
CCOc1ccc(-c2nc3c(C#N)c[nH]n3c2NC2CCCC2)cc1	DT40 TDP1 no CPT 16µM, TGFb SMAD3 inh inconclusive, TDP1 cell CPT 10µM (no result: IL-1B inflam inh)
Cc1ccc(NC(=O)N2CC3CCCN3c3ccccc32)cc1C (configuration not stated)	DT40 TDP1 no CPT 23µM, TDP1 cell CPT 18µM (no result: IL-1B inflam inh)
COc1cc(-c2nn3c(-c4cc(-c5ccccc5)n[nH]4)nnc3s2)cc(OC)c1OC	DT40 TDP1 no CPT 8.9µM, TDP1 cell CPT 16µM (no result: IL-1B inflam inh)
CCOC(=O)C1(C)CCCN(C(=O)c2snnc2C)C1 (configuration not stated)	none (no result: TDP1 inh)
CO/N=C1/[C@H]2O[C@@H]2[C@@H](O)[C@H]2[C@H]1CCn1c(=O)n(-c3ccccc3)c(=O)n12	none (no result: DT40 TDP1 no CPT, HepG2 tox, TGFb SMAD3 inh, IL-1B inflam inh, TDP1 cell CPT)
O=C(O)c1ccccc1Sc1c([N+](=O)[O-])cc(C(F)(F)F)cc1[N+](=O)[O-]	DT40 TDP1 no CPT inconclusive, IL-1B inflam inh -67, TDP1 cell CPT inconclusive
CCC1CCCCN1C(=O)Cn1c(=O)n(CCCCCC(=O)NCc2ccccc2Cl)c(=O)c2sccc21 (configuration not stated)	DT40 TDP1 no CPT 18µM, TDP1 cell CPT inconclusive (no result: IL-1B inflam inh)
CCCOc1ccc(C(=O)Nc2nonc2-c2ccc(OCC)cc2)cc1	none (no result: IL-1B inflam inh)
Cc1ccccc1OCCN(C#N)c1nc(N(C)C)nc(N(C)C)n1	DT40 TDP1 no CPT 16µM, TDP1 cell CPT inconclusive
CCCN(Cc1cccs1)C(=O)Nc1cc(C)cc(C)c1	DT40 TDP1 no CPT inconclusive, TDP1 cell CPT 26µM (no result: IL-1B inflam inh)
Cc1ccc2nc(/C(C#N)=C/c3ccc(-c4ccc(F)cc4F)o3)[nH]c2c1	DT40 TDP1 no CPT 5.17µM, TDP1 cell CPT 2.91µM (no result: IL-1B inflam inh)
O=C(CCCN1C(=O)/C(=C/c2cccs2)SC1=S)NNC(=O)c1ccccc1O	DT40 TDP1 no CPT 16.4µM, TDP1 cell CPT 20.6µM
Cc1ccc(-c2cc(C(=O)N3CCN(C4CCS(=O)(=O)C4)CC3)c3ccccc3n2)cc1 (configuration not stated)	DT40 TDP1 no CPT inconclusive, IL-1B inflam inh inconclusive, TDP1 cell CPT 13µM
Cc1ccc(C(C)C)c(OCCCn2c(=O)oc3ccccc32)c1	DT40 TDP1 no CPT inconclusive, TDP1 cell CPT inconclusive (no result: IL-1B inflam inh)
Cc1cc(C)c2c(-n3cccc3)c(C(=O)NCCc3ccccc3)sc2n1	DT40 TDP1 no CPT inconclusive (no result: IL-1B inflam inh)
Cc1c(Cl)cccc1-c1ccc(/C=C(\C#N)c2nc3ccccc3[nH]2)o1	DT40 TDP1 no CPT 4.11µM, HepG2 tox 7.94µM, TGFb SMAD3 inh 6.31µM, TDP1 cell CPT 10.3µM (no result: IL-1B inflam inh)
COC(=O)CCC(=O)c1oc2ccc(Br)cc2c1N	DT40 TDP1 no CPT 26µM, TDP1 cell CPT inconclusive
COc1ccc(C(CNC(=O)c2ccccc2C)N2CCCC2)cc1 (configuration not stated)	none
COCCn1c(CCC(=O)Nc2ccc(OC)c(OC)c2)nc2cccnc21	none (no result: IL-1B inflam inh)
CC(=O)c1ccc(N2CCN(C(=O)/C=C/c3ccc4ccccc4n3)CC2)cc1	DT40 TDP1 no CPT 15µM, TDP1 cell CPT inconclusive
CCOC(=O)C=C(C(=O)OCC)C(=O)OCC	DT40 TDP1 no CPT 4.6µM, TDP1 cell CPT 4.6µM (no result: TDP1 inh)
COc1cccc(NC(=O)C(=O)NCCc2csc(-c3ccc(C)cc3)n2)c1	DT40 TDP1 no CPT inconclusive, TDP1 cell CPT inconclusive (no result: IL-1B inflam inh)
Cc1ccc(Cl)cc1N1CCN(C(=O)c2ccc3c(c2)N(Cc2ccc(F)cc2)CCS3)CC1	DT40 TDP1 no CPT inconclusive, TDP1 cell CPT inconclusive (no result: IL-1B inflam inh)
COc1ccc(S(=O)(=O)N2CCCOC2CNC(=O)C(=O)NCCCN2CCOCC2)cc1C (configuration not stated)	HepG2 tox 1.4µM
CC(=O)NCCNc1nc(-c2ccc(C(=O)N(C)C)cc2)nc2ccccc12	TDP1 cell CPT inconclusive (no result: HepG2 tox, TGFb SMAD3 inh, IL-1B inflam inh, TDP1 inh)
CC(/C=C/c1ccco1)=N\NC(=O)COc1ccc(C)c(C)c1	none
CC(Sc1nc(N)cc(=O)[nH]1)C(=O)Nc1sc2c(c1C#N)CCCC2 (configuration not stated)	DT40 TDP1 no CPT 2.3µM, TGFb SMAD3 inh inconclusive, TDP1 cell CPT 2.3µM
Cc1cccc(-c2nc(N3CCN(c4ccc(F)cc4)CC3)c3ccccc3n2)c1	DT40 TDP1 no CPT inconclusive, TDP1 cell CPT inconclusive (no result: IL-1B inflam inh)
COc1ccccc1CNC(=O)CSc1cc(C)[nH]c(=O)n1	TGFb SMAD3 inh inconclusive (no result: IL-1B inflam inh)
O=C(NCCCNC(=O)c1ccccc1)c1ccccc1	none (no result: TDP1 inh)
Cc1nn(CCC(=O)NCc2cccc(Br)c2)c(=O)c2nn(-c3ccccc3)c(C)c12	DT40 TDP1 no CPT inconclusive, TDP1 cell CPT inconclusive (no result: IL-1B inflam inh)
